The campaign covered roughly 39,000 compounds. About 3,300 (8.5%) were called active. For the sample, actives were picked, then their nearest neighbours and some compounds at random.

The test deals with HepG2. Description: cytotoxicity call (relative viability < 0.9). Particulars: 10 µM.
As to `C[C@H]1CN([C@@H](C)CO)S(=O)(=O)c2ccc(C#Cc3ccncc3)cc2O[C@H]1CN(C)C(=O)C1CCC1`, the cytotoxicity call is “inactive”.

Regarding `Cc1ccc(S(=O)(=O)Nc2ccc3c(c2)C(=O)N([C@@H](C)CO)C[C@@H](C)[C@H](CN(C)S(=O)(=O)c2ccc(Cl)cc2)OCCCC[C@@H](C)O3)cc1`, the cytotoxicity call was “inactive”.

With `C[C@@H]1CN([C@H](C)CO)C(=O)c2cc(NC(=O)Nc3ccc(C(F)(F)F)cc3)ccc2O[C@@H](C)CCCCO[C@H]1CN(C)S(=O)(=O)c1ccc(Cl)cc1`, the cytotoxicity call was “inactive”.

On to `O=C(NCC(O)CO)c1c(I)c(C(=O)NCC(O)CO)c(I)c(N(CCO)C(=O)CO)c1I` (stereo not drawn), for which the cytotoxicity call is “active”.

`C[C@@H]1CCCCO[C@H](CN(C)Cc2ccc(C(=O)O)cc2)[C@H](C)CN([C@H](C)CO)C(=O)c2cc(NS(=O)(=O)c3ccc(Cl)cc3)ccc2O1`: the cytotoxicity call was “inactive”.

For `Cc1[nH]c(=O)[nH]c(=O)c1CCC(=O)O`, the cytotoxicity call is “inactive”.

In the case of `COC(=O)[C@@H](N)Cc1ccc(-n2cc(CCC(=O)NO)nn2)cc1`, the cytotoxicity call is “active”.

`C[C@H](CO)N1C[C@H](C)[C@H](CN(C)C(=O)CCCN(C)C)OCCCC[C@H](C)Oc2ccc(NC(=O)Nc3ccc(F)cc3)cc2C1=O`: the cytotoxicity call was “inactive”.

As for `CO[C@@H]1CN(C)C(=O)c2ccc(NS(=O)(=O)c3cn(C)cn3)cc2OC[C@H](C)N(CCC(F)(F)F)C[C@@H]1C`, the cytotoxicity call is “inactive”.

With `O=C(CN1CCOCC1)N[C@H]1CC[C@@H](CCn2cc(C3CC3)nn2)O[C@H]1CO`, the cytotoxicity call was “active”.

With `CC(C)(C)c1cc(NC(=O)Nc2ccc(Oc3ccnc4nc(O)cnc34)cc2F)n(-c2ccccc2)n1`, the cytotoxicity call is “inactive”.

Take `C[C@H]1CN([C@@H](C)CO)C(=O)c2cccc(NS(C)(=O)=O)c2O[C@@H]1CN(C)C(=O)Nc1ccc(F)cc1`: the cytotoxicity call is “inactive”.

In the case of `O=c1c(O)c(-c2ccccc2)oc2cccc(O)c12`, the cytotoxicity call is “inactive”.

Take `C[C@@H]1CN([C@@H](C)CO)C(=O)c2cc(NC(=O)Nc3ccc(C(F)(F)F)cc3)ccc2O[C@@H]1CN(C)Cc1ccc(C(=O)O)cc1`: the cytotoxicity call is “inactive”.

With `C[C@@H]1CN([C@H](C)CO)C(=O)Cc2cc(NC(=O)Nc3cccc4ccccc34)ccc2O[C@H]1CN(C)Cc1ccccc1`, the cytotoxicity call was “inactive”.

On to `CC(C)NC(=O)N(C)C[C@@H]1OCCCC[C@H](C)Oc2ccc(NC(=O)Nc3ccc(C(F)(F)F)cc3)cc2C(=O)N([C@@H](C)CO)C[C@@H]1C`, for which the cytotoxicity call is “active”.

With `C[C@@H]1CN([C@H](C)CO)C(=O)c2cc(NS(=O)(=O)c3ccc(Cl)cc3)ccc2O[C@@H]1CN(C)Cc1ccc(-c2ccccc2)cc1`, the cytotoxicity call was “active”.

For the compound `CC(=O)Oc1cccc(O)c1`, the cytotoxicity call is “inactive”.

Consider `C[C@@H]1CN([C@H](C)CO)C(=O)c2cc(NC(=O)Nc3ccc(C(F)(F)F)cc3)ccc2O[C@H]1CN(C)Cc1ccc(Oc2ccccc2)cc1`, for which the cytotoxicity call was “inactive”.

Take `CN(C)C(=O)N1C[C@@H]2[C@@H](C1)C(=O)N(C)C21CCN(S(C)(=O)=O)CC1`: the cytotoxicity call is “inactive”.

Take `COc1ccc(NC(=O)Nc2ccc3c(c2)C(=O)N([C@@H](C)CO)C[C@H](C)[C@H](CN(C)Cc2ccc(C(F)(F)F)cc2)OCCCC[C@H](C)O3)cc1`: the cytotoxicity call is “active”.

`C[C@H]1CN([C@@H](C)CO)C(=O)c2cccc(NS(=O)(=O)c3ccc(F)cc3)c2O[C@@H]1CN(C)Cc1ccc(Cl)c(Cl)c1`: the cytotoxicity call was “inactive”.

For `Cc1cc(C(=O)Nc2cccc3c2O[C@@H](CN(C)S(=O)(=O)c2ccc(Cl)cc2)[C@H](C)CN([C@@H](C)CO)C3=O)n(C)n1`, the cytotoxicity call was “inactive”.

On to `C[C@H](CO)N1C[C@H](C)[C@H](CN(C)C(=O)C2CCCCC2)OCCCC[C@H](C)Oc2ccc(NC(=O)CCC(F)(F)F)cc2C1=O`, for which the cytotoxicity call is “inactive”.

In the case of `Cc1cc(C)n(-c2ccc(=O)n(CC(=O)N3CCN(S(=O)(=O)c4ccc(F)cc4)CC3)n2)n1`, the cytotoxicity call is “inactive”.

For `C[C@@H]1CN([C@H](C)CO)C(=O)c2cc(NC(=O)NC3CCCCC3)ccc2O[C@@H](C)CCCCO[C@@H]1CN(C)Cc1ccc(C(F)(F)F)cc1`, the cytotoxicity call was “inactive”.

Turning to `C[C@@H]1CN([C@H](C)CO)C(=O)c2cc(/C=C/c3ccccc3)cnc2O[C@@H]1CN(C)C(=O)Nc1ccc(C(F)(F)F)cc1`, the cytotoxicity call is “active”.

With `C[C@H](CO)N1C[C@H](C)[C@@H](CN(C)S(=O)(=O)c2ccc(F)cc2)Oc2ccc(NC(=O)CCCN(C)C)cc2CC1=O`, the cytotoxicity call is “inactive”.

With `C[C@@H]1CN([C@@H](C)CO)C(=O)c2cc(NC(=O)Nc3ccccc3)ccc2O[C@@H](C)CCCCO[C@H]1CN(C)Cc1ccc(C(F)(F)F)cc1`, the cytotoxicity call is “inactive”.

Turning to `COc1ccccc1-c1cccc(-c2nc(C(=O)Nc3nccs3)cc3c2[C@H](CCO)N(C(=O)CC2CC2)C3)c1`, the cytotoxicity call was “inactive”.

Turning to `O=C(O)c1cn(-c2ccccc2)nn1`, the cytotoxicity call was “inactive”.

As to `OC[C@H]1O[C@H](C#Cc2ccccc2)C=C[C@@H]1O`, the cytotoxicity call is “inactive”.

On to `COc1ccc(C#Cc2ccc3c(c2)[C@]2(C(=O)N3)[C@H](C(N)=O)[C@H]3C(=O)O[C@H](c4ccccc4)[C@H](c4ccccc4)N3[C@@H]2c2ccccc2OCCO)cc1`, for which the cytotoxicity call was “active”.

As to `Cc1noc(C)c1NC(=O)Nc1ccc2c(c1)CC(=O)N([C@@H](C)CO)C[C@H](C)[C@@H](CN(C)Cc1ccc(C(=O)Nc3ccccc3N)cc1)O2`, the cytotoxicity call is “inactive”.

For the compound `COc1ccc(S(=O)(=O)N(C)C[C@@H]2OCCCC[C@H](C)Oc3ccc(NC(=O)CCC(F)(F)F)cc3C(=O)N([C@@H](C)CO)C[C@H]2C)cc1`, the cytotoxicity call was “inactive”.

For `C[C@@H]1CN([C@@H](C)CO)C(=O)c2cc(NC(=O)Nc3ccc(C(F)(F)F)cc3)ccc2O[C@@H](C)CCCCO[C@@H]1CN(C)S(=O)(=O)c1ccc(F)cc1`, the cytotoxicity call is “inactive”.

Take `C[C@H](CO)N1C[C@H](C)[C@@H](CN(C)C(=O)CN(C)C)Oc2cc(C#C[C@@H](C)O)ccc2S1(=O)=O`: the cytotoxicity call is “inactive”.

In the case of `COc1ccc(NC(=O)N(C)C[C@H]2Oc3ccc(NC(=O)Nc4ccc(C(F)(F)F)cc4)cc3CC(=O)N([C@@H](C)CO)C[C@H]2C)cc1`, the cytotoxicity call was “active”.

As for `Cc1ccc(S(=O)(=O)N(C)C[C@H]2Oc3ccc(NS(=O)(=O)c4cccs4)cc3C(=O)N([C@H](C)CO)C[C@H]2C)cc1`, the cytotoxicity call was “inactive”.

`O=C(C[C@@H]1C=C[C@H](NC(=O)c2cccc(F)c2)[C@H](CO)O1)NCCN1CCCC1`: the cytotoxicity call was “inactive”.

`C[C@@H]1CN([C@@H](C)CO)C(=O)c2cc(-c3cccnc3)cnc2O[C@@H]1CN(C)Cc1ccc(Oc2ccccc2)cc1`: the cytotoxicity call was “inactive”.

For `COc1ccc2c3c([nH]c2c1)[C@H](CO)N(C[C@]13CN(C1)S(=O)(=O)c1ccccc1)C(=O)c1cnccn1`, the cytotoxicity call was “inactive”.

For the compound `CCCC(=O)Nc1ccc2c(c1)OC[C@@H](C)N(Cc1ccc(-c3ccccn3)cc1)C[C@@H](C)[C@H](OC)CN(C)C2=O`, the cytotoxicity call was “inactive”.

Consider `O=C(C[C@H]1C[C@@H]2c3cc(NC(=O)Nc4ccc(C(F)(F)F)cc4)ccc3O[C@@H]2[C@H](CO)O1)NCc1ccc(Cl)cc1`, for which the cytotoxicity call was “inactive”.

On to `COc1cccc(S(=O)(=O)N(C)C[C@@H]2Oc3ncc(C#CCC(C)C)cc3C(=O)N([C@@H](C)CO)C[C@@H]2C)c1`, for which the cytotoxicity call is “inactive”.

For the compound `CN(C)CCCNC(=O)[C@@H]1c2ccccc2C(=O)N(Cc2cc(C(F)(F)F)cc(C(F)(F)F)c2)[C@H]1c1ccc(CO)cc1`, the cytotoxicity call is “inactive”.

As for `O=C(Nc1ccc(C(F)(F)F)cc1)Nc1ccc2c(c1)[C@@H]1C[C@H](CC(=O)N3CCc4ccccc4C3)O[C@H](CO)[C@@H]1O2`, the cytotoxicity call was “inactive”.

As for `CN1C(=S)N[C@@H]2CS(=O)(=O)C[C@@H]21`, the cytotoxicity call was “inactive”.

On to `C[C@H](CO)N1C[C@H](C)[C@H](CN(C)C(=O)CCCN(C)C)OCc2cn(nn2)CCCC1=O`, for which the cytotoxicity call was “inactive”.

Regarding `CN1C(=O)c2cc(NC(=O)Nc3ccccc3F)ccc2OC[C@H]2O[C@H](CC(=O)NCc3ccc(-c4ccccc4)cc3)CC[C@H]21`, the cytotoxicity call is “inactive”.

For `Cc1ccc(S(=O)(=O)N(C)C[C@H]2Oc3ccc(NC(=O)CCN4CCOCC4)cc3CC(=O)N([C@@H](C)CO)C[C@@H]2C)cc1`, the cytotoxicity call was “inactive”.

Take `C[C@H]1CN([C@@H](C)CO)C(=O)c2cc(NC(=O)Nc3ccc4c(c3)OCO4)ccc2O[C@@H]1CN(C)Cc1ccc(Oc2ccccc2)cc1`: the cytotoxicity call was “active”.

For `C[C@@H]1CCCCO[C@H](CN(C)Cc2ccc(Cl)c(Cl)c2)[C@@H](C)CN([C@H](C)CO)C(=O)c2cc(NS(C)(=O)=O)ccc2O1`, the cytotoxicity call was “inactive”.

Turning to `C[C@H]1CN([C@@H](C)CO)C(=O)c2cc(C#CC3CCCCC3)cnc2O[C@@H]1CN(C)C(=O)c1ccncc1`, the cytotoxicity call is “inactive”.

On to `COCCOC(=O)N1C(=O)[C@@]2(c3cc(C#CCCO)ccc31)[C@H](C(=O)NC[C@H](O)c1ccccc1)[C@H]1C(=O)O[C@H](c3ccccc3)[C@H](c3ccccc3)N1[C@@H]2c1ccccc1OCCO`, for which the cytotoxicity call was “inactive”.

Consider `COc1ccc(NC(=O)Nc2ccc3c(c2)C(=O)N([C@H](C)CO)C[C@@H](C)[C@@H](CN(C)C(=O)Nc2cccc4ccccc24)O3)cc1`, for which the cytotoxicity call was “inactive”.

For the origin of these results see the antibiotic and cytotoxicity screens of Wong et al. (2023).
